Active and inactive are the calls of the source.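 How the source made its calls, unless noted: active means inhibition of the reporter signal at or above 50%; inactive means inhibition below 50%.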

The results in this text go back to PubChem BioAssay.

Assay [1] is described as follows: inhibitors of TNFa-induced NFkB p65 translocation, primary screen, imaging, HUVEC, MLSMR starter and 10KST1 sets (AID 438;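 active means inhibition above 20% together with a positive visual image hit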;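 further: compound added about 3h40 before a 20 min TNFalpha stimulation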;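 on inhibition: signal is the nuclear over cytoplasmic p65 intensity ratio per well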). The note with it: HUVEC TNFa-induced p65 nuclear translocation; cell count: measured here: nuclei count (cytotoxicity indicator), at 2.08 µM unless noted; inhibition: at 2 µM, stronger effect = higher value unless noted.
Assay [2] can be described thus: inhibitors of mutant huntingtin aggregation, primary screen, imaging, exon1htt(103Q)mCFP cells, high-content imaging (AID 483;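 active means visual image review flags a hit and inhibition of aggregation exceeds 20%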;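 further: compound exposure lasted 3 days before fixation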;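 on nuclei count: percent of the per-plate median nuclei count of sample wells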). Conditions: exon1htt(103Q)mCFP cell line, aggregate imaging, at 2 µM; inhibition of aggregation: stronger effect = higher value; nuclei count: measured here: cell count, toxicity.
Assay [3] is described as follows: inhibitors of E-selectin induction by TNFa, primary screen, imaging, HUVEC, immunofluorescence, MLSMR starter and 10KST1 sets (AID 487;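 active means visually confirmed hit in the image check and inhibition above 20%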;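 on inhibition: signal is fraction of cell area covered by stained E-selectin grains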;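 on nuclei count: 100% = median nuclei count of all wells on the same plate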). The note with it: HUVEC TNFalpha-induced E-selectin immunofluorescence imaging, at 2 µM; inhibition: stronger effect = higher value; nuclei count: measured here: cell number, toxicity.
For assay [4], the target named is Voltage-gated potassium channel subunit beta-2 (Rattus norvegicus) (UniProt P62483). Kind of assay: KvBeta enzyme negative modulators, primary screen, biochemical, NADPH fluorescence (AID 622;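 active means fluorescence slope higher than the sample average by over 3 SD, cut at about -0.22 in these data, passing the limit was not always enough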;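 further: slope of raw intensity against log time taken from 70 to 1610 s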). The note with it: recombinant KvBeta, 4-cyanobenzaldehyde reduction, at 10 µM, stronger effect = higher value.
Chain of Voltage-gated potassium channel subunit beta-2 (Rattus norvegicus) (P62483 whole entry, looked up): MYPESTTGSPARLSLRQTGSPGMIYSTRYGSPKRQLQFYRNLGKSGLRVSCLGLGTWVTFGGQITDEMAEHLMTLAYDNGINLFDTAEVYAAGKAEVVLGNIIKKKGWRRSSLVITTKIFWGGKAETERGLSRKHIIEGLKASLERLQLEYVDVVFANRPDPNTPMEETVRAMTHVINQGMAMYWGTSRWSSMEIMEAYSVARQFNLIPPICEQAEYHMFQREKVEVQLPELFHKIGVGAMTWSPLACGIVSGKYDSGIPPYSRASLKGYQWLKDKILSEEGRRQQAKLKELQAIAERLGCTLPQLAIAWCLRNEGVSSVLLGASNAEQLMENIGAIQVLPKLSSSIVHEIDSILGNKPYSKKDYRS
Assay [5] shares this target. Kind of assay: KvBeta positive modulators, primary screen, biochemical, NADPH fluorescence (AID 623;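 active means NADPH fluorescence slope more negative than the mean of all samples by about 3 SD, 99.7% confidence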;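 further: fluorescence intensity change per second fitted from 20 to 320 s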). The note with it: Recombinant KvBeta, NADPH fluorescence decrease slope, 10 min; at 10 µM; stronger effect = lower value.
The target of assay [6] is Muscarinic acetylcholine receptor M4 (Homo sapiens) (UniProt P08173). Nature of the assay: compounds altering M4/GIRK thallium flux, either direction, primary screen, M4 allosteric agonist project, cell-based, HEK293 M4/GIRK, BTC-AM (AID 625;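 active means fluorescence slope after compound addition differing from the mean of all tested samples at 99.7% confidence, mostly higher but some lower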;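 further: thallium influx through GIRK channels coupled to M4 in HEK293 cells with BTC-AM dye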). The note with it: at 10 µM, actives lie on both sides.
Chain of Muscarinic acetylcholine receptor M4 (Homo sapiens) (P08173 whole entry, looked up): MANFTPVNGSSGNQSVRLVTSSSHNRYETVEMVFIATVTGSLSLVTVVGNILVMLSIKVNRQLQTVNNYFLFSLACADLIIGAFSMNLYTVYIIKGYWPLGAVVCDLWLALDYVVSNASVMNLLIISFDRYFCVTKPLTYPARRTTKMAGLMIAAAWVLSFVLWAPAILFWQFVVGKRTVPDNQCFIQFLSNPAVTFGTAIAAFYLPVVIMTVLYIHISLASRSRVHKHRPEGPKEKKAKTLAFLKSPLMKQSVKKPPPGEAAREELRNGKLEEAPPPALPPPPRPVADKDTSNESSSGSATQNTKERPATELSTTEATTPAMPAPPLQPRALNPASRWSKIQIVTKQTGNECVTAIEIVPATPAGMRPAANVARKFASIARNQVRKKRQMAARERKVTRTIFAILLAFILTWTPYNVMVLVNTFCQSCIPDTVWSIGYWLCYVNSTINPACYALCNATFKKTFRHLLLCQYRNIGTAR
The nature of assay [7]: inhibitors of Sendai virus-induced IRF3 signaling, primary screen, TLR/RLR signaling modifier project, cell-based, Sendai virus stimulus, luciferase, 10K MLSCN set (AID 602276;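 active means inhibition at or above 50% at 10 µM; inactive means inhibition below 50%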;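 further: firefly luciferase from ISG56 promoter only with Renilla not read in this screen; 0% = Sendai virus plus DMSO and 100% = medium plus DMSO without virus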). The note with it: HEK293 RL24 IRF3 luciferase reporter, at 10 µM, stronger effect = higher value. Background: In a reporter assay the amount or activity of a reporter protein is the signal.
A short description of assay [8]: inhibitors of poly I:C-induced TLR3 signaling, primary screen, cell-based, poly I:C stimulus, luciferase, 10K MLSCN set (AID 602277). The note with it: HEK293-TLR3 RL24 IRF3 luciferase reporter, at 10 µM, stronger effect = higher value.
A short description of assay [9]: inhibitors of Chlamydomonas gravitaxis, primary screen, whole organism, Chlamydomonas reinhardtii, WT vs cilia-less mutant, absorbance, 96-well (AID 463189;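 active means inhibition at or above 50% relative to wild type and mutant plate controls; inactive means inhibition below 50%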;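 further: 0% = wild type cc124 cells in DMSO and 100% = ciliumless bld1 mutant cells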). Conditions: OD600 absorbance, 2 days, at 10 µM, stronger effect = higher value.

`CSc1ccc(C(=O)C(C)(C)N2CCOCC2)cc1` yielded a cell count in assay [1] of 401. In addition, the inhibition (in general, the relative decrease from the control value, in per cent) in assay [1] was -5.2% (inactive); in assay [3], -65.3% (inactive); in [7] it was 14.9% (inactive); in assay [8] it was 2.25% (inactive). The inhibition of aggregation in [2] was -13.1% (inactive). The figures for the nuclei count in assay [2] and in assay [3] were 102% and 105%, respectively. Also, the fluorescence slope in assay [4] was -0.577 (inactive); in assay [6], 0.00392 (inactive). Moreover, the NADPH fluorescence slope in assay [5] is -4.3e-05 (inactive).

For `Cc1[nH]c2ccc(O)cc2c1CCN`, the inhibition in assay [9] was 5.71% (inactive).

With `O=C(Cc1ccccc1)OC(COCc1ccccc1)CN1CCOCC1` (stereo unspecified), in assay [1], the cell count turned out to be 314. For the same compound, the inhibition in assay [1] was -7.8% (inactive); in assay [3], -56.9% (inactive); in assay [7], 2.92% (inactive); in assay [8] it was 10.1% (inactive). Further, the inhibition of aggregation in assay [2] was -19.1% (inactive). The nuclei count turned out to be 77.8% in assay [2] and 117% in [3]. Moreover, the values for the fluorescence slope in assay [4] and in assay [6] were -0.37 (inactive) and 0.00718 (inactive), respectively. Besides, the NADPH fluorescence slope in assay [5] was 2.9e-05 (inactive).

Compound `CCN1CCN(c2ncnc3ccc(Br)cc23)CC1` yielded a cell count in assay [1] of 207. The inhibition in [1] is 2.1% (inactive); in assay [3], -79% (inactive); in [7] it was 13.3% (inactive); in [8], 8.78% (inactive). Besides, the inhibition of aggregation in assay [2] was 48% (active). For the same compound, the nuclei count in assay [2] came to 77.2%; in assay [3], 99.3%. Further, the figures for the fluorescence slope in [4] and in assay [6] were -0.583 (inactive) and 0.00395 (inactive), respectively. The NADPH fluorescence slope in assay [5] is 2.1e-06 (inactive).

With `Cn1c(O)c(C=NCc2ccco2)c(=O)n(C)c1=O`, in [1], the cell count was 327. For the same compound, the inhibition in assay [1] is -3.8% (inactive); in [3] it was -150% (inactive); in assay [7] it was 22.6% (inactive); in assay [8], 14.6% (inactive). Moreover, in assay [2], the inhibition of aggregation is -8.5% (inactive). Further, the figures for the nuclei count in assay [2] and in assay [3] were 109% and 118%, respectively. Further, the results for the fluorescence slope in assay [4] and in assay [6] were -0.557 (inactive) and 0.00416 (inactive), respectively. For the same compound, the NADPH fluorescence slope in assay [5] is 3.2e-06 (inactive).

With `CCOc1ccc(Br)c(C2(O)CC(C)N(C)CC2C)c1` (stereo unspecified), the cell count in assay [1] stood at 607. Moreover, the inhibition in [1] was -10.1% (inactive); in assay [3] it was -36.6% (inactive); in assay [7], 12.4% (inactive); in assay [8] it was 21.4% (inactive). For the same compound, the inhibition of aggregation in [2] was -25.8% (inactive). In addition, the values for the nuclei count in [2] and in assay [3] were 122% and 121%, respectively. Further, the fluorescence slope was -0.398 (inactive) in assay [4] and 0.00551 (inactive) in assay [6]. The NADPH fluorescence slope in assay [5] was -8.9e-05 (inactive).

On to `NC(=O)CSP(=O)(c1ccccc1)c1ccccc1`, for which, in [1], the cell count was found to be 427. The inhibition is -3.5% (inactive) in assay [1], -31.5% (inactive) in [3], 6.33% (inactive) in assay [7] and 18.3% (inactive) in assay [8]. For the same compound, in assay [2], the inhibition of aggregation was 4.2% (inactive). In addition, the nuclei count was found to be 110% in assay [2] and 105% in [3]. Further, the results for the fluorescence slope in [4] and in [6] were -0.541 (inactive) and 0.00487 (inactive), respectively. In addition, the NADPH fluorescence slope in assay [5] was -3.8e-05 (inactive).

In [1], `COc1ccccc1OCCCn1cc(C(=O)c2ccco2)c2ccccc21` displayed a cell count of 596. In addition, the inhibition was -2.5% (inactive) in assay [1], -29.4% (inactive) in [3], -22.2% (inactive) in assay [7] and -81.2% (inactive) in assay [8]. The inhibition of aggregation in [2] was -12.2% (inactive). Besides, the results for the nuclei count in assay [2] and in [3] were 101% and 111%, respectively. Moreover, the fluorescence slope in assay [4] was -0.309 (inactive); in [6], 0.00746 (inactive). Moreover, the NADPH fluorescence slope in [5] was -2.9e-06 (inactive).

Take `NC(=O)OCCSc1nnc(-c2cccc(C(N)=S)c2)o1`: in [1], the cell count was determined as 330. Further, the inhibition was 3.5% (inactive) in assay [1], -48% (inactive) in assay [3], 17.8% (inactive) in assay [7] and 12.8% (inactive) in assay [8]. In [2], the inhibition of aggregation is -7.4% (inactive). Besides, the nuclei count in assay [2] amounted to 107%; in assay [3], 96.2%. Also, the fluorescence slope in assay [4] was -0.541 (inactive); in assay [6], 0.00508 (inactive). Moreover, in [5], the NADPH fluorescence slope is -9.5e-05 (inactive).

On to `CCOC(=O)c1cccc([P+](=O)O)c1`, for which the cell count in [1] came out at 570. In addition, the inhibition is 0% (inactive) in assay [1], -41.6% (inactive) in assay [3], -12.3% (inactive) in assay [7] and -3.34% (inactive) in assay [8]. For the same compound, in assay [2], the inhibition of aggregation was 1.9% (inactive). The nuclei count is 95.2% in [2] and 106% in assay [3]. The fluorescence slope is -0.582 (inactive) in assay [4] and 0.00773 (inactive) in assay [6]. The NADPH fluorescence slope in assay [5] was -3.4e-05 (inactive).

In [1], `COc1ccccc1N1CCN(Cc2cccc(OC)c2O)CC1` gave a cell count of 509. Moreover, the inhibition was -6% (inactive) in assay [1], -10% (inactive) in assay [3], 14.4% (inactive) in assay [7] and 12.6% (inactive) in assay [8]. Besides, the inhibition of aggregation in [2] is 23.5% (inactive). Moreover, the nuclei count in assay [2] was 95.4%; in assay [3], 85.8%. In addition, the fluorescence slope in assay [4] is -0.58 (inactive); in assay [6], 0.0035 (inactive). Moreover, the NADPH fluorescence slope in assay [5] is -0.000104 (inactive).

As for `C[C@]12CC[C@H](OS(=O)(=O)O)CC1=CC[C@@H]1[C@@H]2CC[C@]2(C)C(=O)CC[C@@H]12`, in assay [9], the inhibition was 6.73% (inactive).

For `COCCOC(=O)C1=C(N)Oc2c(c(=O)oc3ccccc23)C1c1ccncc1` (stereo unspecified), the cell count in assay [1] is 329. Also, the inhibition in assay [1] was 2.2% (inactive); in assay [3] it was 1.8% (inactive); in [7], 14.5% (inactive); in assay [8], 27.3% (inactive). Also, the inhibition of aggregation in [2] was 1.7% (inactive). Also, the nuclei count in assay [2] was determined as 73%; in assay [3], 73.8%. Moreover, the fluorescence slope in assay [4] is -0.474 (inactive); in [6] it was 0.00616 (inactive). In addition, the NADPH fluorescence slope in assay [5] is -1.3e-05 (inactive).

Compound `O=C(CN1C(=O)CN=C(c2ccccc2)c2ccccc21)NCc1ccco1` yielded a cell count in assay [1] of 519. Also, the inhibition in [1] is -2.9% (inactive); in [3], -66.7% (inactive); in assay [7], -12.7% (inactive); in [8], -12.1% (inactive). Moreover, the inhibition of aggregation in assay [2] is -13.4% (inactive). Moreover, the values for the nuclei count in assay [2] and in assay [3] were 99.4% and 142%, respectively. In addition, the results for the fluorescence slope in [4] and in [6] were -0.571 (inactive) and 0.00595 (inactive), respectively. In addition, the NADPH fluorescence slope in [5] was -6.4e-05 (inactive).

For the compound `CC(=O)N1CC(=O)Nc2ccc(Cl)cc2C1c1ccc(F)cc1` (stereo unspecified), in assay [1], the cell count was found to be 416. In addition, the inhibition was 20.8% (inactive) in assay [1], -45.1% (inactive) in assay [3], -2.3% (inactive) in assay [7] and -0.788% (inactive) in [8]. Further, in [2], the inhibition of aggregation is -6.1% (inactive). Besides, the nuclei count is 103% in assay [2] and 105% in [3]. The values for the fluorescence slope in assay [4] and in assay [6] were -0.569 (inactive) and 0.00574 (inactive), respectively. Further, in assay [5], the NADPH fluorescence slope is -1.5e-05 (inactive).

`CC1(C)CC(=O)C=C(NCCN2CCN(C(=O)Cc3ccc(Cl)cc3)CC2)C1` had a cell count in [1] of 706. Further, the inhibition in assay [1] was -4.2% (inactive); in assay [3] it was -80.1% (inactive); in [7] it was 16.3% (inactive); in [8], 9.81% (inactive). Besides, in assay [2], the inhibition of aggregation is 3% (inactive). In addition, the nuclei count in assay [2] came to 120%; in assay [3], 109%. In addition, the fluorescence slope was -0.463 (inactive) in [4] and 0.00475 (inactive) in [6]. In addition, in assay [5], the NADPH fluorescence slope was -4.2e-05 (inactive).
